Among all 220,000 compounds or so, about 8,200 (3.7%) were called active.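 Rule for the calls: active = compounds that reduced the stress-induced luciferase reporter signal by more than about 70% of percent inhibition (limit read from the data); inactive = the rest.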 The entries come from a sample that favours actives as a whole.
Experiment: blockers of ER-stress CHOP reporter expression – cell-based, unfolded protein response, luciferase reporter, primary screen (AID 2732);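 note: 0% = tunicamycin plus vehicle and 100% = wells without tunicamycin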
Details: CHO-K1 CHOP-promoter luciferase, tunicamycin-induced, 15-18 h; at 10 µM; hits give high values
For `Cc1ccc(NC(=O)c2c(NC(=O)CCC(=O)O)sc3c2CCCCC3)cc1`, the inhibition was 5.76% (inactive).
In the case of `CC12CN3CCN(CC(C3)/C1=N\NC(=O)c1ccccc1N)C2`, the inhibition is reported as 7.18% (inactive).
With `C=CCOc1nc2c(c(=O)n(C)c(=O)n2C)n1Cc1ccc(Cl)cc1Cl` the inhibition was 93.2% (active).
With `Cc1ccc(C(=O)N/C(=C/c2ccc(-c3cccc([N+](=O)[O-])c3)o2)C(=O)NCCCN(C)C)cc1` the inhibition was 8.44% (inactive).
In the case of `O=C(COC(=O)c1n[nH]c2ccccc12)NCc1ccccc1`, the inhibition is reported as 38.6% (inactive).
In the case of `O=C(Cn1cc(C(F)(F)F)ccc1=O)N/N=C/c1ccc(Cl)cc1Cl`, the inhibition is reported as 104% (active).
With `Cc1ccc(C(=O)Nc2nc(N)n(-c3ccccc3)n2)cc1` the inhibition was 12.8% (inactive).
With `NS(=O)(=O)c1ccc(CNC(=O)c2cnccn2)cc1` the inhibition was -3.79% (inactive).
For `O=C(C1CC1)N1CCN=C1SCc1ccc(Cl)cc1`, the inhibition was 5.04% (inactive).
In the case of `CC(C)(C)Oc1ncc(Br)c(OC(C)(C)C)n1`, the inhibition is reported as 23.2% (inactive).
In the case of `COc1ccc(-c2ccc(OC(=O)NC3CCS(=O)(=O)C3)cc2)cc1` (stereo not given), the inhibition is reported as 20.4% (inactive).
With `CC1=C/C(=N\OS(=O)(=O)c2ccccc2)C=CC1=O` the inhibition was 108% (active).
For `Cc1nc(SCC(=O)Nc2cc(C)on2)c2c3c(sc2n1)CCCC3`, the inhibition was 97.7% (active).
With `CC1(C)CC(=O)C(N=Nc2c(F)cccc2F)=C(O)C1` the inhibition was 7.79% (inactive).
In the case of `CCN(CC)C(=O)Oc1ccc(Br)cc1C(=O)Nc1ccc(F)c(Cl)c1`, the inhibition is reported as -9.25% (inactive).
With `CC1=NNC(=O)C1CC(=O)N/N=C/c1ccncc1` (stereo not given) the inhibition was 9.24% (inactive).
With `O=C(Nc1ccccc1)/C(=C/c1ccc([N+](=O)[O-])cc1)NC(=O)c1ccccc1` the inhibition was 51.8% (inactive).
In the case of `O=c1c2ccccc2cnn1Cc1n[nH]c(=S)n1-c1ccccc1F`, the inhibition is reported as 5.73% (inactive).
In the case of `Cc1nc(SCC(=O)Nc2cc(C)on2)c2c(C)c(C)sc2n1`, the inhibition is reported as 69.6% (inactive).
For `c1ccc(-c2nc(NCc3ccco3)c3ccccc3n2)cc1`, the inhibition was 8.64% (inactive).
With `O=C(NNS(=O)(=O)c1ccccc1)c1cnn(-c2ccc(Cl)cc2)c1C(F)(F)F` the inhibition was -3.7% (inactive).
In the case of `Cc1nnc(SCc2cc(=O)[nH]c(N3CCN(Cc4ccccc4)CC3)n2)s1`, the inhibition is reported as 39.7% (inactive).
With `Cc1cc(C)cc(N(CC(=O)N2CC=C(c3ccccc3)CC2)S(=O)(=O)c2c(C)noc2C)c1` the inhibition was 70% (active).
In the case of `Cc1ccc(NC(=O)C/C(N)=N/O)cc1Cl`, the inhibition is reported as 1.88% (inactive).
In the case of `Cc1cc(C)c(C)c(S(=O)(=O)N[C@@H](C)C(=O)OC(C)C(=O)NC(N)=O)c1C` (stereo not given in full), the inhibition is reported as -9.66% (inactive).
